# MCF10A rerep: inducers of DNA re-replication in MCF 10A breast cells; MCF 10A DNA re-replication, Hoechst nuclear intensity, 48 h; actives 2.9% (n = 350,000); AID 624296; Potency, µM (doses to about 46.1 µM), usual class: activators; also: nearly all actives have a fitted effect of over 50% in size
# A-T KAP1 phos: potential ataxia-telangiectasia treatment. F2112 A-T fibroblasts, KAP-1 phosphorylation AlphaLISA; neocarzinostatin DNA damage 30 min before lysis. Potency, µM (titrated, usually from 57.5 µM), usual class: activators. actives 0.19% (n = 320,000). AID 485349; also: nearly all actives have a fitted effect of over 45% in size
#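 ATM-like activity read as KAP-1 phosphorylation via AlphaLISA donor/acceptor antibody pairs after lysis and 6 hr at 25C. Cells were ATM-null patient fibroblasts (F2112, hTERT), dosed 60 min, then exposed to the DSB inducer NCS for 30 min.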
# Mito fusion yeast: blocks mitochondrial division or promotes mitochondrial fusion; S. cerevisiae fusion-defective mutant growth rescue, CellTiterGlo 48 h; Potency, µM (series often up to 46.1 µM), hits mostly activators; actives 0.23% (n = 320,000); also: nearly all actives have a fitted effect of over 45% in size
#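 Compounds are tested for their ability to restore growth of mitochondrial fusion-defective yeast strains at non-permissive 37C in YPEG medium over 48 hours. Viability is quantified by luciferase luminescence.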
# SW480 rereplic: induces DNA re-replication in SW480 colon adenocarcinoma cells; Potency, µM (titrated, usually from 46.1 µM), most hits filed as activators; actives 1.8% (n = 340,000); SW480 DNA re-replication, Hoechst DNA content imaging, 48 h; also: nearly all actives have a fitted effect of over 55% in size
#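 Treated cells incubate 48 hr (37 C, 5% CO2), are stained 40 min with Hoechst, and nuclear fluorescence is enumerated; a rise in nuclei with high DNA signal marks re-replication.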
# Integrin act MD: activators of alpha7 integrin expression for muscular dystrophy | Potency, µM (highest dose often 38.3 µM), hits mostly activators | alpha7betagal myoblasts, beta-gal FDG fluorescence, 48 h | actives 0.064% (n = 350,000); also: nearly all actives have a fitted effect of over 60% in size
#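 Alpha7betagal+/- myoblasts (passage 13) were plated 16-24 hr, then exposed to compounds (1:260 dilution of DMSO stock) for 48 hours at 37C. After MPER lysis, β-galactosidase reporter activity was read as FDG fluorescence (ex 480/em 540) after 30 minutes.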
# Hits are given with their value; – = inactive; ? = inconclusive; · = not tested or not shown; [ ] = dose if it differs, or a comment. In the library only some 4.2% were active in any assay of this set; here they are far more common. Calls follow the shape of the dose curve; as a rule, active = well fitted activation curve with a large enough effect; inconclusive = small, poorly fitted or top-dose-only effect; inactive = no such curve, though single readings can be large or run the other way.
SMILES,MCF10A rerep,A-T KAP1 phos,Mito fusion yeast,SW480 rereplic,Integrin act MD
S=C1NC[C@H](c2ccccc2)N1CCCCC1CCCCC1,?,35µM,–,–,–
N#Cc1ccccc1OCC(=O)OCC(=O)Nc1ccc2c(c1)OCO2,–,–,–,–,–
Cc1ccc(NS(=O)(=O)c2ccc(C)c(NC(=O)c3ccc(S(=O)(=O)N4CCCCCC4)cc3)c2)c(C)c1,·,·,·,·,–
COc1ccc(N2CC(C(=O)Nc3nc4ccc(F)cc4s3)CC2=O)c(OC)c1 (stereo not drawn),–,–,–,–,–
CCC(C)/C(C)=N/NC(=O)c1ccc(CSc2nc3ccccc3s2)cc1 (stereo not drawn),?,–,–,–,–
CCCCNc1c(-c2ccc(OC)c(Sc3ccc(OC)cc3)c2)nc2cnccn12,?,?,·,?,–
CN(C)CC1CCC/C(=C/c2ccc(Cl)cc2)C1=O (stereo not drawn),18µM,·,·,?,–
Cc1cc(C)n(C(=O)CNC(=O)c2ccccc2F)n1,–,–,–,–,–
COc1cc(-c2noc(C)c2C(=O)NCCCn2ccnc2)cc(OC)c1OC,–,–,·,–,–
CC[C@]12CCCN3CCc4c(n(c5ccccc45)C(=O)C1)[C@@H]32,?,–,–,13µM,·
COc1cccc(C(=O)Nc2ccc(N3CCN(C(=O)c4cccs4)CC3)cc2)c1,13µM,–,–,5.8µM,–
Cc1cc(CSc2ccccc2)ccc1NC(=O)c1ccc(Cl)c([N+](=O)[O-])c1,18µM,–,–,–,–
CCOc1ccc(-c2cc(C(=O)N/N=C/c3cccnc3)c3ccccc3n2)cc1,2.9µM,–,–,7.3µM,–
COc1cccc(/C=C2/CCC(CN(C)C)C2=O)c1 (stereo not drawn),2.3µM,·,·,5.8µM,–
COc1ccc(CN2CCC(N3CCC(C(=O)N4CCOCC4)CC3)CC2)c(F)c1,–,–,–,–,–
Cc1ccccc1C(=O)NNc1ccc(-c2csnn2)cc1,18µM,–,–,–,–
C/C=C\C[C@H](C)[C@H](O)[C@H]1C(=O)N[C@@H](CC)C(=O)N(C)CC(=O)N(C)[C@@H](CC(C)C)C(=O)N[C@@H](C(C)C)C(=O)N(C)[C@@H](CC(C)C)C(=O)N[C@@H](C)C(=O)N[C@@H](C)C(=O)N(C)[C@@H](CC(C)C)C(=O)N(C)[C@@H](CC(C)C)C(=O)N(C)[C@@H](C(C)C)C(=O)N1C,–,·,·,·,·
CC(C#N)(CCc1ccccn1)CCc1ccccn1,–,·,·,–,–
S=C(NCCc1ccccc1)N1CCN(C23CC4CC(CC(C4)C2)C3)CC1,5.8µM,–,?,?,–
COc1ccc(N2CCN(C(=O)c3ccc(CS(=O)c4cccc(C)c4)o3)CC2)cc1 (stereo not drawn),?,–,–,5.8µM,–
O=C(CCN1CCN(C(=O)c2ccccc2)CC1)c1ccc(Br)cc1,16.4µM,–,–,?,–
O=C(Nc1cccnc1Cl)c1ccc(Cl)c([N+](=O)[O-])c1,–,–,·,23µM,–
COc1ccc(-c2oc(=O)c3cc(OC)c(OC)cc3c2C#CCCCO)cc1,?,–,·,–,–
Cc1nnc(SCC(=O)c2c[nH]c3ccccc23)n1C1CC1,–,–,–,–,–
CCN(Cc1ccc(OC)c(COC)c1)CC1CCCN(CCc2cccc(F)c2)C1 (stereo not drawn),3.7µM,–,–,?,–
SMILES,MCF10A rerep,A-T KAP1 phos,Mito fusion yeast,SW480 rereplic,Integrin act MD
CCOC(=O)C1=C(CC)Nc2ccccc2N=C1NC(=O)c1cc(C)on1,–,–,–,–,–
CCOC(=O)N1CCC(N2C(=O)c3ccccc3C2Nc2ccc3c(c2)OCCO3)CC1 (stereo not drawn),–,–,–,–,–
c1cncc(-c2nnc3sc(-c4ccco4)nn23)c1,–,–,–,–,–
CCN(CC)c1ccc(-c2nn3c(-c4cccnc4)nnc3s2)cc1,5.2µM,–,–,21µM,–
COc1ccc(-c2[nH]ncc2/C=C(/C#N)C(=O)NC2CCCCCC2)cc1,10µM,–,–,13µM,–
Cc1ccccc1-n1nc2c(c1NC(=O)C1CCCC1)CS(=O)(=O)C2,18µM,–,–,–,–
O=C(CCc1ccccc1)Nc1nc2n(n1)C(c1ccccc1)CC(=O)N2 (stereo not drawn),–,32µM,–,–[9.22 µM],–
CCOCc1cc(CN2CCC(CCC(=O)NC3CC3)CC2)ccc1OC,–,–,–,–,–
CC(C)c1c(C(=O)N/N=C/c2ccc(Cl)cc2Cl)nnn1-c1nonc1N,–,–,–,–,–
COc1cccc2c1C(CCCC(=O)O)CCC2 (stereo not drawn),–,·,·,–,–
COc1ccc(N=C(NN)c2ccc3ccccc3n2)cc1,?,–,–,–,–
Cc1ccc(S(=O)(=O)N2CCN(C(=O)CC(C)n3nc(C)c(Cl)c3C)CC2)cc1 (stereo not drawn),–,–,–,–,–
O=S(=O)(c1ccc(Cl)cc1)N1c2ccccc2Oc2nc3ccccc3nc21,15µM,–,–,–,–
Cc1ccccc1Oc1cc(-n2ncc(Cl)c(Cl)c2=O)ncn1,0.73µM,–,–,?,–
COc1cc2c(cc1OC)CN(C1CCCN(Cc3cc(Cl)ccc3O)C1)CC2 (stereo not drawn),?,–,–,–,–
CC1CCN(CC(=O)Nc2ccc(S(=O)(=O)N3CCC(C)CC3)cc2)CC1,?,–,–,–,–
Cc1ccc(S(=O)(=O)N2CCCCC2CCNC(=O)C(=O)NCCc2ccco2)cc1 (stereo not drawn),3.7µM,–,–,6.5µM,–
COC(=O)c1cc2occc2n1Cc1ccc(Cl)cc1,16µM,–,–,?,–
Cn1cccc1/C=N/NC(=O)c1cc2ccccc2cc1O,–,–,–,?,–
C#CCOCCOCCOCCNc1nc(N2CCN(C(=O)[C@H](CCCCN)n3cc(C(N)CO)nn3)CC2)nc(N2CCN(C(=O)[C@H](CCC(=O)O)n3cc(C(N)CC(C)C)nn3)CC2)n1 (stereo partly drawn),·,40µM,–,·,·
Cc1ccc(OCc2cc(C(=O)N3CCN(c4ccccc4)CC3)no2)cc1C,–,–,–,?,–
COc1cc2c(C#CCO)c(-c3ccc(C#N)cc3)oc(=O)c2cc1OC,–,–,·,–,–
C=C1C(=O)C=C[C@]2(C)C[C@@H]3OC(=O)[C@](C)(O)[C@H]3C[C@@H]12,6.5µM,–,–,?,–
COc1ccc(NC(C)C(=O)N/N=C/c2c(O)ccc3ccccc23)cc1 (stereo not drawn),?,–,–,3.7µM,–
Cc1ccc(S(=O)(=O)N2CCOC2CNC(=O)C(=O)NCCN(C)C)cc1 (stereo not drawn),–,–,–,–,–
SMILES,MCF10A rerep,A-T KAP1 phos,Mito fusion yeast,SW480 rereplic,Integrin act MD
COc1cc(/C=C/c2nc3ccccc3c(=O)[nH]2)ccc1OC(F)F,–,–,–,–,–
COc1cc(Cl)cc(CN2CCC(CCC(=O)NC3CC3)CC2)c1OC,–,–,–,?,7.1µM
CCCC/C=C1/CCC(CN(C)C)C1=O (stereo not drawn),5.8µM,·,·,?,–
COc1cc(OC)nc(Oc2ccccc2/C=N/O)n1,–,·,·,–,?
CCc1ccc(-c2cc(C(F)(F)F)n3nc(C(=O)Nc4c(C)nn(Cc5ccccc5Cl)c4C)cc3n2)s1,3.3µM,–,–,10µM,–
CCOc1ccc(C(=O)OCC(=O)N2CCOCC2)cc1OCC,–,–,–,–,–
COc1ccc(-c2ccnc(-c3ccc(OCCCF)cc3)n2)cc1,15µM,–,–,?,–

# Bioassay records as filed in PubChem.
